# Compounds with a hit are over-represented: about 5% of the library has one in this group of screens.
# CHT allo act: allosteric activators of human choline transporter CHT; Q9GZV3; CHT-expressing cells, membrane potential dye, choline EC20; active compounds read high; LV-AA mutant CHT in HEK293 cells; 310,000 tested, 0.49% active; AID 488977; B-score at 10 µM;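 active = initial fluorescence not abnormally high and integrated response B-score, plate-corrected, over 3 SD above library mean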
# ALR inh: inhibitors of human sulfhydryl oxidase ALR. purified ALR, DTT oxidation, H2O2 HRP-luminol luminescence. inhibition, % (concentration not given with the values). 290,000 tested, 3.8% active. P55789. AID 485317;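 active = mean replicate inhibition above about 79%, with every replicate also reaching it, limit read from the data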
# Target sequence (P55789 whole entry, looked up): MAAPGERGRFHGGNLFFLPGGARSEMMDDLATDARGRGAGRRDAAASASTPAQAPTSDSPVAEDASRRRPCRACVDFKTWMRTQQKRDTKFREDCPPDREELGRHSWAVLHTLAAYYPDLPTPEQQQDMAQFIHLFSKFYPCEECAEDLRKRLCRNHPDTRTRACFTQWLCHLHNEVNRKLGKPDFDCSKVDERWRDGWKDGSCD
# PREPL inh: inhibits the human prolyl oligopeptidase-like enzyme | Q4J6C6 | recombinant PREPL, fluorescence polarization activity-based probe | inhibition, % at 5.96 µM | 320,000 tested, 0.68% active | AID 2751; in the data active = inhibition above about 43%;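 also: 0% = enzyme with DMSO and 100% = wells lacking enzyme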
# CHT block: inhibitors of human choline transporter CHT; Q9GZV3; CHT-expressing cells, membrane potential dye, choline response; active compounds read low; B-score at 10 µM; 310,000 tested, 0.86% active;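 active = B-score over 3 SD under the library average, and starting fluorescence ratio not unusually high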;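 also: choline stimulus applied at its EC90 after an EC20 pre-addition; B-score computed on integrated fluorescence ratio after choline addition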
# AI-2 QS mod: modulates the Vibrio harveyi AI-2 quorum sensing system; Vibrio harveyi JMH597 AI-2 luminescence/OD600 ratio, 9 h; active compounds read low; strain lacks LuxN and CqsS sensors; 0 = neutral-control median; 300,000 tested, 0.4% active; activity change, % at 7.5 µM; in the data active = activity change below about -75%, passing the limit was not always enough;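 also: luminescence divided by OD600 gain over 9 h not by final OD600 alone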
# Numbers without * were called inactive; i = inactive; nt = no result given.
SMILES,CHT allo act,ALR inh,PREPL inh,CHT block,AI-2 QS mod
Cc1ccc(-c2cc(C(=O)N3CCCc4ccccc43)c3ccccc3n2)cc1,i,-31,-3,i,6
C/C(=N/NC(=O)c1ccccn1)c1ccc(O)cc1,i,99*,15,i,3
O=C(NNC(=O)c1ccccc1O)c1ccc(Cl)c(S(=O)(=O)N2CCc3ccccc32)c1,i,24,3,i,31
O=C(NNC(=S)NC(=O)c1cccc([N+](=O)[O-])c1)c1ccc(Br)cc1,i,96*,7,i,-212*
CCCOc1c(OC)cccc1C1CC(=O)Nc2cc3c(cc21)OCO3 (centres undefined),i,10,24,i,4
c1ccc(N2N=C(c3cccs3)CC2c2ccco2)cc1 (centres undefined),i,97*,11,i,16
CCOc1ccc(CCNC(=O)CS(=O)Cc2nc(-c3ccc(C)cc3)oc2C)cc1OCC (centres undefined),i,98*,11,i,9
Oc1cccc(Nc2nc(NCC3CCCO3)c3ccccc3n2)c1 (centres undefined),i,100*,17,i,-20
Cc1c(C(=O)OCCOc2ccc(Br)cc2)sc(=S)n1C,i,14,13,i,3
COc1ccc(N(CC(=O)NC(C)(C)C)C(=O)CCC(=O)Nc2nccs2)c(OC)c1,i,15,-1,i,14
Cc1cccc(N2CCN(C(=O)NC3CCCCC3)CC2C)c1 (centres undefined),i,88*,nt,i,13
NS(=O)(=O)c1cccc(NC(=O)CCSc2ccc(Cl)cc2)c1,i,73,-2,i,26
CCOCCCn1c(=S)[nH]c2cc(C(=O)N3CCN(C)CC3)ccc2c1=O,i,56,-2,i,24
COc1ccc(CCC(=O)Nc2c(C)n(C)n(-c3ccccc3)c2=O)cc1,i,0,1,i,1
C=CCNc1oc(-c2cccs2)nc1C#N,i,37,15,i,18
COc1cc(/C=C2\C(=O)N(c3ccc(NC(C)=O)cc3)N=C2c2ccccc2)ccc1O,i,95*,7,i,22
CCOc1ccc(NC(=O)CSc2nc3ccsc3c(=O)n2CCC(=O)O)cc1,i,95*,-3,i,19
NC(=O)c1ccc(NC(=O)C#Cc2ccccc2)cc1,i,6,13,i,-66
O=C1c2ccccc2C(Nc2ccc3c(c2)OCCO3)N1Cc1ccccc1 (centres undefined),i,98*,2,i,10
COC(=O)C1CC(O)CN1C(=O)Nc1ccccc1 (centres undefined),i,0,2,i,22
CN(C)c1ccc(/C=N/NC(=O)CCc2c[nH]c3ccccc23)cc1,i,98*,27,i,0
COc1cccc(CNc2ccc3[nH]c(=O)[nH]c3c2)c1OCc1ccccc1Cl,i,97*,15,i,32
CN(C(=O)CSc1nc2ccccc2s1)c1c(N)n(Cc2ccccc2)c(=O)[nH]c1=O,i,99*,22,i,-12
Cn1c(SCC(=O)Nc2ccc(C(N)=O)cc2)nc2c(c1=O)SCC2,i,99*,-6,i,15
COc1cccc(CN(C)C(=O)CN2C(=O)NC(c3ccccc3)(c3ccccc3)C2=O)c1,nt,nt,-5,nt,nt
SMILES,CHT allo act,ALR inh,PREPL inh,CHT block,AI-2 QS mod
COc1ccc(NC(=O)CSc2nc(O)cc(=O)n2C)cc1,i,99*,5,i,-1
O=C(/C=C/c1ccco1)NCC1OCCc2ccccc21 (centres undefined),i,98*,1,i,4
C#CCOCCOCCOCCNc1nc(N2CCN(C(=O)CCCCCCCCCCNC(=O)[C@H](CCCN=C(N)N)n3cc(C[C@@H](C)CC)nn3)CC2)nc(N2CCN(C(=O)CCCCCCCCCCNC(=O)[C@@H]([C@H](C)CC)n3cc(CCCCCN)nn3)CC2)n1,i,-7,60*,i,nt
O=C(O)c1ccc(CSc2nnnn2-c2ccc(F)cc2)cc1,i,2,-10,i,37
Oc1ccc(/C(Cc2ccccn2)=N\Nc2ccccc2)c(O)c1,i,99*,13,i,6
Cc1ccc2oc(=O)cc(CN3CCC(C)CC3)c2c1,i,-20,13,i,20
CCN(CC)c1ccc(NC(=S)NCC2CCCO2)cc1 (centres undefined),i,100*,-1,i,24
CS(=O)(=O)Cc1nc2ccccc2oc1=O,i,99*,2,i,4
OC(CSc1ccc(F)cc1)CN1CCN(c2ccccc2)CC1 (centres undefined),i,87*,-13,i,21
O=C(NC1CCCCC1)c1ccc2c(c1)S(=O)(=O)c1ccccc1C2=O,i,nt,9,i,19
O=C(Nc1ccccc1)c1ccc(S(=O)(=O)NCC2CCCO2)cc1 (centres undefined),i,-3,20,i,-1
O=c1c2ccccc2c(-c2n[nH]c(=S)o2)nn1Cc1ccccc1,i,26,7,i,30
O=S1(=O)c2ccccc2N=NN1Cc1ccc(Cl)cc1,i,-1,2,i,-1
COc1nc(-c2ccccc2Cl)ccc1C#N,i,98*,26,i,-18
O=C(CSc1nc2ccccc2s1)Nc1ncccn1,i,98*,-10,i,24
CC(C)c1ccc(NS(=O)(=O)c2ccc(Cl)nc2)cc1,i,nt,-5,i,-92*
Cc1c(Nc2scc(-c3ccccc3)[n+]2-c2ccccc2)c(=O)n(-c2ccccc2)n1C,i,-11,3,i,30
N#C/C(=C\c1cccs1)C(=O)Nc1ccccn1,i,8,11,i,11
Cn1c(SCC(=O)Nc2cccc(F)c2)nc2c(c1=O)SCC2,i,94*,-2,i,16
Oc1ccc(/C=N/NC(=S)NCC2CCCO2)cc1 (centres undefined),i,98*,2,i,-1
O=C1CCCC(=O)C1C(=O)C1CCN(S(=O)(=O)c2ccccc2)CC1,i,-17,1,i,33
COc1ccc(C)cc1NC(=S)N1CC(C)OC(C)C1 (centres undefined),i,-12,5,i,24
COc1ccc(-c2nn(-c3ccccc3)cc2C(=O)NC(=S)N2CCOCC2)cc1OC,nt,-6,3,nt,nt
N#Cc1cnc(N)c(Br)c1,i,-5,12,i,29
CCc1ccc(N=C2NC(=O)/C(=C/c3cc(Br)c(OCC(=O)O)c(OC)c3)S2)cc1,i,98*,16,i,59
CN(C)S(=O)(=O)c1cc(NC(=O)CNCc2ccccc2)ccc1Cl,i,-4,3,i,4
Cc1c(Cl)ccc2sc(NC(=O)CN3C(=O)c4ccccc4C3=O)nc12,i,-14,2,i,-95*
COc1cccc(NC(=S)NCCc2ccccn2)c1,i,-10,7,i,6
